The text below walks through data of ChEMBL document CHEMBL3988442, “University of Dundee, Small-Polar-MMV Screening Library” (2021).

For some of these results: Results with a measured potency or affinity are listed apart.

What all share (design): scale not given: direction of the effect not stated beside the values
For assay [1], the target named is Protein translocase subunit SecA (Escherichia coli (strain K12)) (UniProt P10408). As to the kind of experiment: Assay to Identify E. coli SecA ATPase Inhibitors. Format: functional. The settings on record: 30 µM.
Assay [2] has as its target T1, Ubiquitin-activating enzyme e1, putative (Leishmania donovani (strain BPK282A1)) (UniProt E9BSI1).
T1 sequence (whole entry): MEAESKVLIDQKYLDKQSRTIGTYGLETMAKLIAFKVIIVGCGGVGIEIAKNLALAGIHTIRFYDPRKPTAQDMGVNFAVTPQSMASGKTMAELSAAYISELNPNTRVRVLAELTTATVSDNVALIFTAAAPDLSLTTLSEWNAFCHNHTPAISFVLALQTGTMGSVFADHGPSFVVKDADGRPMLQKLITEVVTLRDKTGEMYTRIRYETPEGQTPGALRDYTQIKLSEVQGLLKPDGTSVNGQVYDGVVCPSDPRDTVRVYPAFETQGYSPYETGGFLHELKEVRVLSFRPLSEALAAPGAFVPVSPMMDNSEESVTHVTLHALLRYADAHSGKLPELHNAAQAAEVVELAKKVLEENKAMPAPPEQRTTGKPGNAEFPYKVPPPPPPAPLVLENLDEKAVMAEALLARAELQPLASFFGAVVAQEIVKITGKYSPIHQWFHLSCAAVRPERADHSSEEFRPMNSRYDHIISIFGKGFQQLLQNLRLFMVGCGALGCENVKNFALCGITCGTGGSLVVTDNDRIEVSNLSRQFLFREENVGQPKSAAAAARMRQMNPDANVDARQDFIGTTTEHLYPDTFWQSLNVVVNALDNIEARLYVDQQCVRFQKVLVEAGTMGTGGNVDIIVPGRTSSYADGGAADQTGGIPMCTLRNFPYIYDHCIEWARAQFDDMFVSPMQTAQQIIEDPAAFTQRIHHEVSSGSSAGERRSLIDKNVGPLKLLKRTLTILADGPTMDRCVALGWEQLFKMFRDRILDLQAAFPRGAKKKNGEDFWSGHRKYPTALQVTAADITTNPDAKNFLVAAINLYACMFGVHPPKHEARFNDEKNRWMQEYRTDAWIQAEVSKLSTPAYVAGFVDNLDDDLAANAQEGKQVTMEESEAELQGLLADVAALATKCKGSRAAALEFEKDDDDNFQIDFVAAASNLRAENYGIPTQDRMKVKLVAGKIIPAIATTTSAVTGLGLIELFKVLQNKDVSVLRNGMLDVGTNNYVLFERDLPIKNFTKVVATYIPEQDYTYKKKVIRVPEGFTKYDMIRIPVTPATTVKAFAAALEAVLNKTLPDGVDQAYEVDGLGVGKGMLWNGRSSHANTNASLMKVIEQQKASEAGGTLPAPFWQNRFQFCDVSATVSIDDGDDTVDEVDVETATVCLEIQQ
Description: Leishmania donovani Ubiquitin Activating Enzyme (LdE1). Format: functional. The settings on record: 30 µM.

In assay [3] the target is AMP-activated protein kinase, AMPK (Homo sapiens) (UniProt P54646+O43741+P54619+Q9UGJ0+Q9Y478+Q13131+Q9UGI9). As to the kind of experiment: AMP-dependent Kinase enzyme assay. An in vitro enzyme assay that detects ADP turnover that is directly proportional to AMPK activity. This uses naive AMPK that is activated during the assay with MK-8722. The format is functional. Conditions: 30 µM.

Assay [4] addresses Sialic acid-binding Ig-like lectin 9 (Homo sapiens) (UniProt Q9Y336). Description: Hs-Siglec9 ALPHAscreen SOP 20170721. The settings on record: 10 µM. For orientation: Alpha assays give light when donor and acceptor beads are brought close together.
The subject of the next assay is Trypanosoma cruzi. As to the kind of experiment: Trypanosoma cruzi phosphomannomutase and mannose-1-phosphate guanylyltransferase assay. The format is functional. The settings on record: 10 µM.
Assay [5] deals with T2, Arginase-2, mitochondrial (Homo sapiens) (UniProt P78540).
T2 sequence (whole entry): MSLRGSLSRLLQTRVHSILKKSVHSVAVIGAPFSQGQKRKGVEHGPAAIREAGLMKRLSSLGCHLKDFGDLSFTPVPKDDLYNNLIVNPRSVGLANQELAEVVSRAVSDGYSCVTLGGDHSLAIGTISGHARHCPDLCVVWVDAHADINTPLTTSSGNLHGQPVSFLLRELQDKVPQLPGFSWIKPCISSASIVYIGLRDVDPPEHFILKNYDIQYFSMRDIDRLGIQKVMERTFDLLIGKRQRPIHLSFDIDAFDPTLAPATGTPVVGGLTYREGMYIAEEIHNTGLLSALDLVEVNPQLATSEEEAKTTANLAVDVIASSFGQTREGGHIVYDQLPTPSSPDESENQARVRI
Description: in vitro enzyme assay to detect the production of urea directly proportional to the activity of Arginase II. Further: in the data most compounds retested in dose-response had high values. Format: functional. Conditions: 33.3 µM.

The target of assay [6] is T3, Proteasome subunit beta (Trypanosoma cruzi) (UniProt O96673).
T3 sequence (whole entry): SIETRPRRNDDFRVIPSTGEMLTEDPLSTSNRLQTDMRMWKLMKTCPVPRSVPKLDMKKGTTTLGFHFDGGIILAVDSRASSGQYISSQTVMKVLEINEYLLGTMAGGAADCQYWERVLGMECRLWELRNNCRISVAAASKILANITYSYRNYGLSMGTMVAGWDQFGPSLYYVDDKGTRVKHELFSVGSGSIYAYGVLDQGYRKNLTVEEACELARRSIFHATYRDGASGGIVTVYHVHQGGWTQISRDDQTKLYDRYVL
Description: Trypanosoma cruzi proteasome chymotrypsin-like activity (TcProtChymo) assay. Further: in the data most compounds retested in dose-response had high values. Format: functional. The settings on record: 9.37 µM.

For another assay, the species on record is Homo sapiens. Description: To identify inhibition of the IFN signalling (Jak-Stat) pathway via expression of an eGFP reporter gene under the control of an IFN-stimulated response element (ISRE) containing MxA promoter. Format: functional. The settings on record: 30 µM.
Assay [7] addresses T4, Tyrosyl-tRNA synthetase, putative (Trypanosoma cruzi (strain CL Brener)) (UniProt Q4DSP6).
T4 sequence (whole entry): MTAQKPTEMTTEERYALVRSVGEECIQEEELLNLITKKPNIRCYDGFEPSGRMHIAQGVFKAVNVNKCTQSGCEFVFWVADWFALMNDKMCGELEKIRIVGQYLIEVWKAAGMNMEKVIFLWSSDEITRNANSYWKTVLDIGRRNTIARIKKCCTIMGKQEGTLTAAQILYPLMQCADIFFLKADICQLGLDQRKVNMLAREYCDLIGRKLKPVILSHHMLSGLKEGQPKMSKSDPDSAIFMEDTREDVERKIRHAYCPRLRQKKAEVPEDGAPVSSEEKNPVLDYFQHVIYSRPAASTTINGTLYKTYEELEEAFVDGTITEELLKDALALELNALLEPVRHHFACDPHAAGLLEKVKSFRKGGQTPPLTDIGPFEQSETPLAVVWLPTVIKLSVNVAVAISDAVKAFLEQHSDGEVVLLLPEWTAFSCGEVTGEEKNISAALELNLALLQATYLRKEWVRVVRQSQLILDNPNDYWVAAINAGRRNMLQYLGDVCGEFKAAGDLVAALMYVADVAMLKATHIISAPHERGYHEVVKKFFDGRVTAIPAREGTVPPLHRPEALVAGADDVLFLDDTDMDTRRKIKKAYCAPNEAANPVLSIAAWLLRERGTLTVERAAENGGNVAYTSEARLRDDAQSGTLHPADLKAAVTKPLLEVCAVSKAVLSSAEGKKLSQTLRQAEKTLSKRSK
As to the kind of experiment: Trypanosoma cruzi tyrosyl tRNA synthetase (TcYRS) _High Tyrosine SOP. Further: in the data most compounds retested in dose-response had high values. Format: functional. Conditions: 30 µM.

Assay [8] concerns the target T4, Tyrosyl-tRNA synthetase, putative (Trypanosoma cruzi (strain CL Brener)). As to the kind of experiment: Trypanosoma cruzi tyrosyl tRNA synthetase (TcYRS) SOP. The format is functional. Conditions: 30 µM.
Assay [9] deals with Chromo domain-containing protein 1 (Saccharomyces cerevisiae (strain ATCC 204508 / S288c) (Baker's yeast)) (UniProt P32657). Description: ScCHD-1 Enzyme Inhibition Assay. Further: in the data most compounds retested in dose-response had high values. The format is functional. Conditions: 30 µM.
Chain of Chromo domain-containing protein 1 (Saccharomyces cerevisiae (strain ATCC 204508 / S288c) (Baker's yeast)) (P32657 whole entry, the tested form may be a part): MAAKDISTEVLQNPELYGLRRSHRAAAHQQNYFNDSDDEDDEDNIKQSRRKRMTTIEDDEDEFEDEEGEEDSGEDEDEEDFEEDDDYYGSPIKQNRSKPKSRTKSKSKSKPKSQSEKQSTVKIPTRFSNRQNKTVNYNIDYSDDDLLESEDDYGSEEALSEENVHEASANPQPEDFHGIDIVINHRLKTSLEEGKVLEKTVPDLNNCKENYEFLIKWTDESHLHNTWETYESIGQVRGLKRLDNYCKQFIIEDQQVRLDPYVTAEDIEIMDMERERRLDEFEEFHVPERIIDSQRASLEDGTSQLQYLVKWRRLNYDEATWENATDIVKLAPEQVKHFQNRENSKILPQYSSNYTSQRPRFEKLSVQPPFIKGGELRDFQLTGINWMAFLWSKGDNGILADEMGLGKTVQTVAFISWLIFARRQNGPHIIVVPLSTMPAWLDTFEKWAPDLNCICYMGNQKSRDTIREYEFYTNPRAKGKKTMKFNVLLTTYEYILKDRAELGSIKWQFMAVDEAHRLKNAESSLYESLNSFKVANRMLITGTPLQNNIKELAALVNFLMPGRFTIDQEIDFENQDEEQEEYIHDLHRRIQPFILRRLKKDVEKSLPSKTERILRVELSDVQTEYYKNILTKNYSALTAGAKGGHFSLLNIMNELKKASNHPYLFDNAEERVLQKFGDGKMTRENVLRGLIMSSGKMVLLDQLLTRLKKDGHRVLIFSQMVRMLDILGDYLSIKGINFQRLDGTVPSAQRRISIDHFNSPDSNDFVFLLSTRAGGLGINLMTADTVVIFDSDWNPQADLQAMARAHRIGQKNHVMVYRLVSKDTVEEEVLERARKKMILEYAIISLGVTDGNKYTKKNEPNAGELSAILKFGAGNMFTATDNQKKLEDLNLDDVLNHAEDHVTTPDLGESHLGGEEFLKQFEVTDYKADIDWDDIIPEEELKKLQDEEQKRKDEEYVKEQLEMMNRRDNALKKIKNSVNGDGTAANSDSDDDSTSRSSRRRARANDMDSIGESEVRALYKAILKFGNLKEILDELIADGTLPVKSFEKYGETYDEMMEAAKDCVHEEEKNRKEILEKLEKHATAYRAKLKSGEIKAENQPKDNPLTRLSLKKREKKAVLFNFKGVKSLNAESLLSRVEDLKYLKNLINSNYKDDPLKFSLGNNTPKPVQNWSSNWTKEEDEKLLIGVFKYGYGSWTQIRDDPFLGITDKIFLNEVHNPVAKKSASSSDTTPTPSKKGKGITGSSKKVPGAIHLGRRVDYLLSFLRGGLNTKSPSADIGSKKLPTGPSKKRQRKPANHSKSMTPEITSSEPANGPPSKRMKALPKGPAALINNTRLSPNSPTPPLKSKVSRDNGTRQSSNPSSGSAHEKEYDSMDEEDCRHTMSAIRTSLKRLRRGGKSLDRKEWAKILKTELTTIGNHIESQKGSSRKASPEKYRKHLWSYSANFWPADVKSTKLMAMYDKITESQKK

Chain of Sialic acid-binding Ig-like lectin 9 (Homo sapiens) (Q9Y336 whole entry): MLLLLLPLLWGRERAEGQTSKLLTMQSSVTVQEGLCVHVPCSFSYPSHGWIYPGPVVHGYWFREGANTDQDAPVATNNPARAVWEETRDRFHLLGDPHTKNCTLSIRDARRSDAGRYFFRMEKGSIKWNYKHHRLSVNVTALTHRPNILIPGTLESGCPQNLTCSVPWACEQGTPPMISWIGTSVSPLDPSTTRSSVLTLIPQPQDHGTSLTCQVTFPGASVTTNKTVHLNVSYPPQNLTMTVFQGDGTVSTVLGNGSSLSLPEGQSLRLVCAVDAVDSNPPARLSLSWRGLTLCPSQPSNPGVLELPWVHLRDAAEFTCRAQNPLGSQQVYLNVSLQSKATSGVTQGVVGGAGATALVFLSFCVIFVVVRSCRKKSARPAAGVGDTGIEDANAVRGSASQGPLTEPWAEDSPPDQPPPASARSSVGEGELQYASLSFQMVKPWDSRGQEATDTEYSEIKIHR
Chain of Protein translocase subunit SecA (Escherichia coli (strain K12)) (P10408 whole entry): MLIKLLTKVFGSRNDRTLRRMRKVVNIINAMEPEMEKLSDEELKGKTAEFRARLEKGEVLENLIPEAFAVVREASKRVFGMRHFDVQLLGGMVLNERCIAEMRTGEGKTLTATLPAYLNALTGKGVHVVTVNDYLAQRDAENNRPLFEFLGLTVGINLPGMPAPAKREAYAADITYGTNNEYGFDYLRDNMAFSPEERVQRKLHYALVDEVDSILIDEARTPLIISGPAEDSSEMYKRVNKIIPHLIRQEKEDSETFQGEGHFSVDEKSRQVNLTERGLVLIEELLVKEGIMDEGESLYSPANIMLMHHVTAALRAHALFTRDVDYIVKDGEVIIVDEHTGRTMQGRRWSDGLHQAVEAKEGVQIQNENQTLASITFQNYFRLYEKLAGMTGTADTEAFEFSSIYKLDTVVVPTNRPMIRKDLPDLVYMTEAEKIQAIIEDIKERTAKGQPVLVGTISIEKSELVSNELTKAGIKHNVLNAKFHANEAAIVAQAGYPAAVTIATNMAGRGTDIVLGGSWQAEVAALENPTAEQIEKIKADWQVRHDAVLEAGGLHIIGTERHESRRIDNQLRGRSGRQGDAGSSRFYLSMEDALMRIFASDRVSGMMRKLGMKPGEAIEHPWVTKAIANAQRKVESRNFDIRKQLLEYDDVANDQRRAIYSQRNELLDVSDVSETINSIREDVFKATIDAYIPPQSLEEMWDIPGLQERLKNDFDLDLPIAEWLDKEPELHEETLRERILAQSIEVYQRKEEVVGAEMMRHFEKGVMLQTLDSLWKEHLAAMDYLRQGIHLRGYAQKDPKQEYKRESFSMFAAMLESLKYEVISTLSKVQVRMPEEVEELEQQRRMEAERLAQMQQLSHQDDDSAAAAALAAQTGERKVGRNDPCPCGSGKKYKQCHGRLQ

Consider `Cn1cc(C(=O)NC[C@@H]2OC[C@H]3CN(Cc4ccco4)CC[C@H]32)cn1`, for which the Percent Effect in [1] is 1.17%; in assay [2] it was 8.22%; in assay [3] it was -8.23%; in assay [4] it was 6.71%; in the assay with Trypanosoma cruzi, 5.75%; in assay [5], -2.79%. Besides, the Percent Effect in [6] is 8.3%; in the assay filed under Homo sapiens, 17%; in [7] it was 3.12%; in [8], 11.1%; in assay [9], -3.21%.

In the case of `Cc1cc(C[C@@H]2COC[C@@H]2NC(=O)Cn2c(=O)oc3ccccc32)on1`, the Percent Effect in assay [1] was -0.169%; in assay [2], 5.48%; in assay [3] it was 1.35%; in [4], -2.12%; in the assay with Trypanosoma cruzi, 3.33%; in [5] it was 8.64%. The Percent Effect is 1.77% in [6]; -6.43% in the assay filed under Homo sapiens; 4.3% in [7]; 7.5% in assay [8]; 1.28% in assay [9].

With `CNS(=O)(=O)c1cccc(CNc2nccc(C(F)(F)F)n2)c1`, the Percent Effect in assay [1] is -0.353%; in assay [2], 16.2%; in [3] it was 14.6%; in assay [4] it was -2.3%; in the assay with Trypanosoma cruzi it was 5.19%; in assay [5], -1.6%. Also, the Percent Effect in [6] was 15.1%; in the assay filed under Homo sapiens, 46.9%; in assay [7], -0.493%; in assay [8] it was 16.1%; in assay [9], -15.9%.

Turning to `COc1cc(CNC2CCc3nc(C)nn3C2)cc2c1OCCO2` (stereo unspecified), the Percent Effect in assay [1] is -2.1%; in [2] it was 7.89%; in assay [3], -9.24%; in assay [4], 6.01%; in the assay on Trypanosoma cruzi, 5.51%; in [5], 5.04%. In addition, the Percent Effect in [6] is 2.62%; in the assay listed under Homo sapiens, -11.3%; in assay [7] it was 2.46%; in assay [8], 11.1%; in assay [9], -1.5%.

As for `Cc1cc(F)ccc1OC1(C(=O)O)CCN(Cc2cccnc2N)CC1`, the Percent Effect was -6.33% in assay [1]; 5.33% in assay [2]; -1.53% in assay [3]; 2.08% in [4]; -3.02% in the assay on Trypanosoma cruzi; -0.521% in [5]. Moreover, the Percent Effect in assay [6] turned out to be 5.93%; in the assay filed under Homo sapiens, 0.568%; in [7], 6.01%; in [8] it was 11.1%; in assay [9], 1.09%.

Take `CCCNC(=O)N1CCC(Oc2cc(C)ccc2F)(C(=O)O)CC1`: the Percent Effect in assay [1] was -2.42%; in assay [2], 9.72%; in [3], -3.19%; in assay [4] it was 22.9%; with Trypanosoma cruzi, 6.9%; in [5], 24.3%. Also, the Percent Effect is 1.75% in [6]; -5.25% in the assay filed under Homo sapiens; -1.05% in [7]; 10.3% in assay [8]; -1.57% in assay [9].

For `Cc1ccc(C(=O)O)cc1S(=O)(=O)Nc1nn(-c2ccccc2)cc1C`, the Percent Effect in assay [1] is -5.95%; in assay [2], 2.74%; in assay [3], 9.77%; in assay [4] it was 0.854%; in the assay on Trypanosoma cruzi, -5.09%; in assay [5] it was 0.455%. The Percent Effect was 17.6% in assay [6]; 17.3% in the assay listed under Homo sapiens; -10.8% in assay [7]; -17.5% in [8]; -5.76% in assay [9].

With `O=C(NCc1ccc(-c2ccn[nH]2)cc1)N1CCC(N2CCCC2)C1` (stereo unspecified), the Percent Effect was -6.43% in [1]; 2.63% in assay [2]; -5.77% in assay [3]; 6.24% in assay [4]; 1.59% with Trypanosoma cruzi; -5.4% in assay [5]. Moreover, the Percent Effect came out at 4.65% in [6]; 5.01% in the assay filed under Homo sapiens; 10.3% in assay [7]; 18.5% in [8]; 1.9% in [9].

As for `O=C(c1ccco1)N1CCCC1C1CCN(Cc2ccccc2)CC1` (stereo unspecified), the Percent Effect in [1] was -3.11%; in [2], 7.89%; in assay [3], 6.52%; in assay [4], -0.267%; in the assay on Trypanosoma cruzi it was -2.24%; in assay [5], 4.73%. Further, the Percent Effect in [6] was 17.9%; in the assay filed under Homo sapiens, 8.16%; in assay [7], 6.38%; in [8] it was 10.4%; in assay [9] it was -2.37%.

Take `COc1cc(N2C[C@@H]3COC[C@]3(COc3ccc(C#N)cn3)C2)ncn1`: the Percent Effect in assay [1] was -3.38%; in assay [2] it was 13.5%; in [3], 2.34%; in [4], 2.33%; in the assay on Trypanosoma cruzi, 4.01%; in assay [5], 9.24%. Also, the Percent Effect in assay [6] was 12.6%; in the assay filed under Homo sapiens, 35.9%; in assay [7], 4.32%; in [8], 7.69%; in assay [9], 1.63%.

As to `Cc1nnc(Nc2cccc(C3CCN(CCO)CC3)n2)s1`, the Percent Effect in assay [1] was -1.13%; in assay [2], 13.3%; in [3], 4.79%; in assay [4], -2.96%; in the assay with Trypanosoma cruzi, 1.38%; in assay [5], 1.63%. Also, the Percent Effect was 4.85% in assay [6]; 11.5% in the assay listed under Homo sapiens; 6.38% in assay [7]; 14.1% in assay [8]; -3.37% in [9].
